PubChem BioAssay AID1159580 (chemical genetic matrix, 2015)
Values joined by “and” are separate entries in the source; they are usually repeats but may differ in a detail not shown here. Equal values may be shown once. Out of some 5,500 compounds screened, about 2,000 (36%) were called active. About 18% were inconclusive and are not listed. Rule as the data show it: active = normalized growth mostly below about 0.91 (no sharp cut-off); inconclusive = no clear call, values can overlap the other calls; inactive = mostly above about 0.92. This is one part of the list.

Test: chemical genetic growth profiling, strain panel (AID 1159580);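 also: tested at 20 µM; growth read once vehicle control cultures reached saturation at 30 °C; 1 = growth at the plate median or of vehicle wells; lower values mean less growth of the strain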
Conditions: S. cerevisiae deletion strains, growth OD

Measured: normalized growth

CC(=O)Oc1ccc2c(c1)CCC1C2CC[C@@]2(C)C1CC[C@@H]2OC(C)=O (some centres undefined)
inactive: locus YAL021C, strain ccr4, hits give low values 1.01 | locus YAL026C, strain drs2, hits give low values 0.984 | locus YAL030W, strain snc1, hits give low values 0.984 | locus YBL061C, strain skt5, hits give low values 0.977 | locus YBR009C, strain hhf1, hits give low values 0.969 | locus YBR021W, strain FUR4, hits give low values 0.955 | locus YBR023C, strain chs3, hits give low values 0.957 | locus YBR171W, strain sec66, hits give low values 0.921 | locus YBR229C, strain ROT2, hits give low values 0.94 | locus YBR231C, strain swc5, hits give low values 1.02 | locus YBR279W, strain paf1, hits give low values 1.02 | locus YCL011C, strain gbp2, hits give low values 0.991 | locus YCL016C, strain dcc1, hits give low values 0.991 | locus YCL029C, strain bik1, hits give low values 0.972 | locus YCL069W, strain vba3, hits give low values 0.989 | locus YCR088W, strain abp1, hits give low values 0.978 | locus YDL005C, strain med2, hits give low values 1 | locus YDL035C, strain GPR1, hits give low values 0.971 | locus YDL040C, strain nat1, hits give low values 0.994 | locus YDL074C, strain BRE1, hits give low values 0.872 | locus YDL101C, strain DUN1, hits give low values 0.969 | locus YDL134C, strain PPH21, hits give low values 0.985 | locus YDL185W, strain tfp1, hits give low values 0.983 | locus YDL192W, strain arf1, hits give low values 0.984 | locus YDR001C, strain nth1, hits give low values 0.983 | locus YDR069C, strain doa4, hits give low values 0.983 | locus YDR101C, strain arx1, hits give low values 0.967 | locus YDR159W, strain sac3, hits give low values 0.924 | locus YDR162C, strain NBP2, hits give low values 0.969 | locus YDR195W, strain ref2 1.08 | locus YDR297W, strain sur2, hits give low values 0.988 | locus YDR318W, strain mcm21, hits give low values 0.971 | locus YDR334W, strain swr1, hits give low values 0.994 | locus YDR335W, strain msn5, hits give low values 1.03 | locus YDR388W, hits give low values 0.979 | locus YDR502C, strain sam2, hits give low values 0.969 | locus YEL003W, strain gim4, hits give low values 0.973 | locus YEL037C, strain rad23, hits give low values 0.992 | locus YEL061C, strain CIN8 (second series), hits give low values 0.992 | locus YEL061C, strain CIN8, hits give low values 0.964 | locus YER015W, strain faa2, hits give low values 1 | locus YER016W, strain bim1, hits give low values 1 | locus YER110C, hits give low values 0.984 | locus YER111C, strain swi4, hits give low values 0.986 | locus YER155C, strain BEM2 (second series), hits give low values 0.951 | locus YER155C, strain BEM2, hits give low values 0.973 | locus YER167W, strain BCK2, hits give low values 0.971 | locus YFR010W, strain ubp6, hits give low values 1 | locus YGL078C, strain dbp3, hits give low values 0.98 | locus YGL086W, strain mad1, hits give low values 0.958 | locus YGL167C, strain pmr1, hits give low values 0.973 | locus YGL173C, strain kem1, hits give low values 0.987 | locus YGL227W, strain vid30, hits give low values 0.989 | locus YGL240W, strain doc1, hits give low values 0.993 | locus YGL248W, strain PDE1, hits give low values 0.94 | locus YGL253W, strain hxk2, hits give low values 1.01 | locus YGR078C, strain PAC10, hits give low values 0.943 | locus YGR135W, strain pre9, hits give low values 0.986 | locus YGR229C, strain SMI1, hits give low values 0.954 | locus YGR252W, strain gcn5, hits give low values 0.947 | locus YHR013C, strain ard1, hits give low values 1.02 | locus YHR027C, strain rpn1, hits give low values 0.995 | locus YHR030C, strain SLT2, hits give low values 0.988 and 0.952 | locus YHR079C, strain IRE1 (second series), hits give low values 0.977 | locus YHR079C, strain IRE1, hits give low values 0.937 | locus YHR094C, strain hxt1, hits give low values 0.978 | locus YHR129C, strain ARP1, hits give low values 0.982 | locus YHR142W, strain chs7, hits give low values 0.953 | locus YHR200W, strain rpn10, hits give low values 0.963 | locus YIL066C, strain RNR3, hits give low values 0.948 | locus YIL073C, strain SPO22, hits give low values 0.97 | locus YIL125W, strain kgd1, hits give low values 0.966 | locus YIR030C, strain dcg1, hits give low values 0.981 | locus YJL092W, strain hpr5, hits give low values 0.975 | locus YJL095W, strain BCK1 (second series), hits give low values 0.973 | locus YJL095W, strain BCK1, hits give low values 0.926 and 0.951 | locus YJL115W, strain asf1, hits give low values 0.997 | locus YJL129C, strain trk1, hits give low values 0.886 | locus YJL134W, strain LCB3, hits give low values 0.978 | locus YJL154C, strain vps35, hits give low values 0.995 | locus YJL164C, strain tpk1, hits give low values 0.958 | locus YJL166W, strain qcr8, hits give low values 0.988 | locus YJL168C, strain set2, hits give low values 0.963 | locus YJL187C, strain SWE1 (second series), hits give low values 0.956 | locus YJL187C, strain SWE1, hits give low values 0.979 | locus YJR043C, strain POL32, hits give low values 0.976 | locus YJR066W, strain TOR1, hits give low values 0.956
active: locus YDR137W, strain rgp1, hits give low values 0.841 | locus YDR392W, strain spt3, hits give low values 0.674
